Measured values taken from PubChem BioAssay (NCI).
About 79,000 compounds went through this panel and 15% of them were active in at least one assay; those are over-represented in the sample as a whole. Activity calls are given as the source filed them. No stated cut-off is given here; in the data, active means growth inhibition above about 70%; inactive means the rest.

What was measured:
[1] = NCI Yeast Anticancer Drug Screen. Data for the rad52 strain (AID 147);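 further: 0% = growth of vehicle-treated control cultures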; conditions: S. cerevisiae rad52 mutant growth inhibition, active compounds read high
Method in brief: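 Vehicle-treated cultures served as the reference for growth inhibition of compound-exposed yeast bearing a DNA repair mutation.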

[2] = NCI Yeast Anticancer Drug Screen. Data for the wt1 strain (AID 149);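 further: 0% = growth of vehicle-treated wt1 cultures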; conditions: S. cerevisiae wt1 strain (SPY 50644) growth inhibition, active compounds read high
Method in brief: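 Using yeast strain wt1, compound-induced growth inhibition was determined against vehicle-treated cultures.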

[3] = NCI Yeast Anticancer Drug Screen. Data for the rad50EPP+ strain (AID 151);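 further: 0% = growth of vehicle-treated control cultures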; conditions: S. cerevisiae rad50 mutant strain, active compounds read high
Method in brief: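 In this screen, rad50EPP+ yeast were exposed to compounds. Growth inhibition was scored against vehicle-treated controls.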

[4] = NCI Yeast Anticancer Drug Screen. Data for the mgt1 strain (AID 153); conditions: S. cerevisiae mgt1 mutant growth inhibition, active compounds read high
Method in brief: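 mgt1 strain exposed; growth vs vehicle control recorded as inhibition.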

[5] = NCI Yeast Anticancer Drug Screen. Data for the rad50 strain (AID 155);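 further: 0% = growth of vehicle-only cultures of the same strain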; conditions: S. cerevisiae rad50 strain growth inhibition, active compounds read high
Method in brief: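 Relative growth inhibition (compound vs vehicle) was measured in yeast with a defined repair-gene alteration.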

[6] = NCI Yeast Anticancer Drug Screen. Data for the mec2-1 strain (AID 157); conditions: S. cerevisiae mec2-1 strain, active compounds read high
Method in brief: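 Vehicle-treated cultures served as reference for growth inhibition of compound-exposed mec2-1 yeast.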

[7] = NCI Yeast Anticancer Drug Screen. Data for the rad14 strain (AID 159);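 further: 0% = growth of vehicle-treated control cultures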; conditions: S. cerevisiae rad14 strain growth inhibition, active compounds read high
Method in brief: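 Screen for anticancer potential: a yeast strain altered in DNA damage repair is grown with compound, and reduced growth is quantified against vehicle controls.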

[8] = NCI Yeast Anticancer Drug Screen. Data for the sgs1 mgt1 strain (AID 161);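 further: 0% = growth of cultures given vehicle only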; conditions: S. cerevisiae sgs1 mgt1 strain, active compounds read high
Method in brief: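 Genetically altered yeast, compound exposure, growth inhibition relative to vehicle.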

[9] = NCI Yeast Anticancer Drug Screen. Data for the CLN2oe strain (AID 163);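 further: 0% = growth of vehicle-only control cultures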; conditions: S. cerevisiae CLN2oe strain, active compounds read high
Method in brief: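 Inhibition relative to vehicle-treated yeast is reported. Cells: strain with genetic alteration in cell-cycle control, grown with compound.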

[10] = NCI Yeast Anticancer Drug Screen. Data for the cln2 rad14 strain (AID 165);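 further: 0% = growth equal to vehicle treated cultures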; conditions: S. cerevisiae cln2 rad14 strain, active compounds read high
Method in brief: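 Each compound was tested on cln2 rad14 yeast. Inhibition of growth was calculated against vehicle-exposed controls.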

[11] = NCI Yeast Anticancer Drug Screen. Data for the bub3 strain (AID 167); conditions: S. cerevisiae bub3 mutant strain, active compounds read high
Method in brief: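 Screening used yeast with an engineered genetic alteration affecting cell cycle control. Compound-exposed cultures were compared with vehicle cultures, and reduced growth was taken as inhibition.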

[12] = NCI Yeast Anticancer Drug Screen. Data for the wt2 strain (AID 169);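 further: 0% = growth of vehicle-treated yeast cultures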; conditions: S. cerevisiae wt2 strain growth inhibition, active compounds read high
Method in brief: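 Inhibition of yeast growth was determined after compound treatment, normalised to controls receiving only vehicle.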

[13] = NCI Yeast Anticancer Drug Screen. Data for the mlh1 strain (AID 171);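 further: 0% = growth of vehicle-treated control cultures of the same strain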; conditions: S. cerevisiae mlh1 strain growth inhibition, active compounds read high
Method in brief: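 Vehicle-normalised growth inhibition of a repair- or checkpoint-altered yeast strain following compound treatment.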

[14] = NCI Yeast Anticancer Drug Screen. Data for the sgs1 strain (AID 173);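 further: 0% = growth of vehicle-only control cultures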; conditions: S. cerevisiae sgs1 mutant, active compounds read high
Method in brief: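 Screen format: yeast with repair or checkpoint alterations, compound exposure, growth read relative to vehicle.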

[15] = NCI Yeast Anticancer Drug Screen. Data for the mlh1 rad18 strain (AID 175); conditions: S. cerevisiae mlh1 rad18 strain growth inhibition, active compounds read high
Method in brief: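 Vehicle-treated cultures served as the reference for growth inhibition in a yeast strain carrying DNA damage repair alterations exposed to each compound.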

[16] = NCI Yeast Anticancer Drug Screen. Data for the rad18 strain (AID 177); conditions: S. cerevisiae rad18 mutant growth inhibition, active compounds read high
Method in brief: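 Test articles were incubated with altered yeast defective in DNA damage repair. Results are given as inhibition of growth versus vehicle.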

[17] = at 5.0 µM (retest, dose inferred, filed as 0.5)
[18] = at 50.0 µM (retest, dose inferred, filed as 5.0)

Measured: growth inhibition

COc1cc(C2C3=C(COC3=O)Oc3cc4c(cc32)OCO4)cc(OC)c1O (stereo unspecified)
inactive: [2]; at 1.2 µM 1% | [2]; at 3.7 µM 2% | [2]; at 11.0 µM 3% | [2]; at 33.0 µM 6% | [2]; at 100.0 µM 8% | [3]; at 1.2 µM -2% | [3]; at 3.7 µM 0% | [3]; at 11.0 µM 1% | [3]; at 33.0 µM -3% | [3]; at 100.0 µM 0% | [4]; at 1.2 µM 0% | [4]; at 3.7 µM -2% | [4]; at 11.0 µM 15% | [4]; at 33.0 µM -2% | [4]; at 100.0 µM 7% | [5]; [17] 14% | [6]; at 1.2 µM 12% | [6]; at 3.7 µM 7% | [6]; [17] -24% | [6]; at 11.0 µM 18% | [6]; at 33.0 µM 25% | [6]; [18] 39% | [6]; at 50.0 µM 59.1% | [6]; at 100.0 µM 29% | [7]; at 1.2 µM 5% | [7]; at 3.7 µM 5% | [7]; at 11.0 µM 16% | [7]; at 33.0 µM 12% | [7]; at 100.0 µM 15% | [8]; [17] -3% | [8]; [18] 47% | [8]; at 50.0 µM 36.7% | [9]; at 1.2 µM 0% | [9]; at 3.7 µM -3% | [9]; at 11.0 µM 5% | [9]; at 33.0 µM 17% | [9]; at 100.0 µM 21% | [10]; [17] 8% | [10]; [18] 51% | [10]; at 50.0 µM 55.1% | [11]; at 1.2 µM 1% | [11]; at 3.7 µM -1% | [11]; [17] -18% | [11]; at 11.0 µM 14% | [11]; at 33.0 µM 10% | [11]; [18] 9% | [11]; at 50.0 µM 23.3% | [11]; at 100.0 µM 13% | [12]; at 1.2 µM 2% | [12]; at 3.7 µM 1% | [12]; at 11.0 µM 5% | [12]; at 33.0 µM 6% | [12]; at 100.0 µM 8% | [13]; at 1.2 µM 3% | [13]; at 3.7 µM 0% | [13]; at 11.0 µM 8% | [13]; at 33.0 µM 10% | [13]; at 100.0 µM 10% | [14]; at 1.2 µM 13% | [14]; at 3.7 µM 10% | [14]; at 11.0 µM 22% | [14]; at 33.0 µM 26% | [14]; at 100.0 µM 28% | [15]; [17] -10% | [15]; [18] 58% | [16]; at 1.2 µM 11% | [16]; at 3.7 µM 11% | [16]; at 11.0 µM 19% | [16]; at 33.0 µM 9% | [16]; at 100.0 µM 24%
active: [1]; at 1.2 µM 90% | [1]; at 3.7 µM 86% | [1]; at 11.0 µM 93% | [1]; at 33.0 µM 93% | [1]; at 100.0 µM 94% | [5]; at 1.2 µM 88% | [5]; at 3.7 µM 88% | [5]; at 11.0 µM 92% | [5]; at 33.0 µM 92% | [5]; [18] 97% | [5]; at 50.0 µM 70% | [5]; at 100.0 µM 93% | [15]; at 50.0 µM 72.7%

CNCC(C)CNC
inactive: [1]; at 1.2 µM -40% | [1]; at 3.7 µM -51% | [1]; at 11.0 µM -46% | [1]; at 33.0 µM -50% | [1]; at 100.0 µM -52% | [2]; at 1.2 µM -25% | [2]; at 3.7 µM -14% | [2]; at 11.0 µM -5% | [2]; at 33.0 µM -8% | [2]; at 100.0 µM -21% | [3]; at 1.2 µM -14% | [3]; at 3.7 µM -29% | [3]; at 11.0 µM -23% | [3]; at 33.0 µM -2% | [3]; at 100.0 µM -19% | [4]; at 1.2 µM 9% | [4]; at 3.7 µM 17% | [4]; at 11.0 µM 25% | [4]; at 33.0 µM 4% | [4]; at 100.0 µM 5% | [5]; at 1.2 µM 4% | [5]; at 3.7 µM -14% | [5]; [17] -6% | [5]; at 11.0 µM -28% | [5]; at 33.0 µM -27% | [5]; [18] 22% | [5]; at 100.0 µM -23% | [6]; at 1.2 µM -12% | [6]; at 3.7 µM -15% | [6]; [17] 10% | [6]; at 11.0 µM -19% | [6]; at 33.0 µM -27% | [6]; [18] 39% | [6]; at 50.0 µM 42.5% | [6]; at 100.0 µM -26% | [7]; at 1.2 µM -18% | [7]; at 3.7 µM -15% | [7]; at 11.0 µM -13% | [7]; at 33.0 µM -12% | [7]; at 100.0 µM -18% | [8]; [17] 2% | [8]; [18] 25% | [8]; at 50.0 µM 23.3% | [9]; at 1.2 µM 15% | [9]; at 3.7 µM 6% | [9]; at 11.0 µM -1% | [9]; at 33.0 µM -7% | [9]; at 100.0 µM -12% | [10]; [17] 20% | [10]; [18] 63% | [10]; at 50.0 µM 66.2% | [11]; at 1.2 µM -11% | [11]; at 3.7 µM 1% | [11]; [17] -9% | [11]; at 11.0 µM -8% | [11]; at 33.0 µM -33% | [11]; [18] 69% | [11]; at 50.0 µM -2.65% | [11]; at 100.0 µM -50% | [12]; at 1.2 µM -30% | [12]; at 3.7 µM -30% | [12]; at 11.0 µM -28% | [12]; at 33.0 µM -37% | [12]; at 100.0 µM -41% | [13]; at 1.2 µM 12% | [13]; at 3.7 µM 8% | [13]; at 11.0 µM 5% | [13]; at 33.0 µM 6% | [13]; at 100.0 µM -30% | [14]; at 1.2 µM -28% | [14]; at 3.7 µM -6% | [14]; at 11.0 µM -22% | [14]; at 33.0 µM -23% | [14]; at 100.0 µM -22% | [15]; [17] -6% | [16]; at 1.2 µM -16% | [16]; at 3.7 µM -25% | [16]; at 11.0 µM -21% | [16]; at 33.0 µM -21% | [16]; at 100.0 µM -31%
active: [5]; at 50.0 µM 73.8% | [15]; [18] 84% | [15]; at 50.0 µM 71.8%
